Structures can show the parent of a compound that is named as a salt. ± gives the standard deviation.
Each compound was assayed on Jurkat (assay: mean cell size (FSC-A) relative to DMSO control (fraction of control); higher = larger cells). Conditions: 48 h.
How it was run: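 Jurkat cells at 600 cells/µl were incubated for 1 h and then treated for 48h with the Enzo Screen-Well FDA Approved Drug Library v2.0 at 25µM, with DMSO at 0.9% (v/v) final. Compounds that reduced counts below 20% of controls were retested in 10-fold dilutions down to 25nM. Cell count and mean cell size, taken as forward scatter area, were measured by flow cytometry relative to solvent-only controls. Each plate carried 6-12 controls, and values are means of 3 biological replicates.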
`CCOc1ccc2ccccc2c1C(=O)N[C@@H]1C(=O)N2[C@@H]1SC(C)(C)[C@@H]2C(=O)O` [Nafcillin·Na] (concentration: 25 µM) showed a mean cell size of 0.954 ± 0.025. Work on `CCCN[C@H]1CCc2nc(N)sc2C1` [Pramipexole Dihydrochloride Monohydrate] (concentration: 25 µM) yielded a mean cell size of 1 ± 0.037. `CCCc1cc(=O)[nH]c(=S)[nH]1` [Propylthiouracil] (concentration: 25 µM) was tested, and the mean cell size was 1.02 ± 0.048. In the case of `CC[C@@H]([C@H](C)O)n1ncn(-c2ccc(N3CCN(c4ccc(OC[C@@H]5CO[C@@](Cn6cncn6)(c6ccc(F)cc6F)C5)cc4)CC3)cc2)c1=O` [Posaconazole] (concentration: 25 µM), the mean cell size is reported as 1.02 ± 0.032. Compound `CC(C)NCC(O)c1ccc(NS(C)(=O)=O)cc1` (stereo not drawn) [Sotalol·HCl] (concentration: 25 µM) has a mean cell size of 0.893 ± 0.059. `Cc1nnc(C(C)C)n1C1C[C@H]2CC[C@@H](C1)N2CC[C@H](NC(=O)C1CCC(F)(F)CC1)c1ccccc1` (stereo in doubt) [Maraviroc] (concentration: 25 µM) showed a mean cell size of 1 ± 0.044. `C[C@H](Cn1cnc2c(N)ncnc21)OCP(=O)(O)O` [Tenofovir] (concentration: 2.5 µM) showed a mean cell size of 0.997 ± 0.14. In the case of `CCOC(=O)O[C@]1(C(=O)OCCl)CC[C@H]2[C@@H]3CCC4=CC(=O)C=C[C@]4(C)[C@H]3[C@@H](O)C[C@@]21C` [Loteprednol Etabonate] (concentration: 25 µM), the mean cell size is reported as 0.892 ± 0.027. With `C[C@]12CCC(=O)C=C1[C@@H]1C[C@@H]1[C@H]1[C@@H]3[C@@H]4C[C@@H]4[C@@]4(CCC(=O)O4)[C@@]3(C)CC[C@@H]12` [Drospirenone] (concentration: 25 µM) the mean cell size was 0.962 ± 0.03. Work on `Cc1ccc(C)c(OCCCC(C)(C)C(=O)O)c1` [Gemfibrozil] (concentration: 25 µM) yielded a mean cell size of 0.956 ± 0.026. `N=C(N)N/N=C/c1c(Cl)cccc1Cl` [Guanabenz Acetate] (concentration: 25 µM) showed a mean cell size of 0.988 ± 0.044.

These compounds were tested on Jurkat (assay: cell count relative to DMSO control (fraction of control); higher = more cells (less growth inhibition)). Conditions: 48 h.
With `CN(C)CCC(c1ccc(Br)cc1)c1ccccn1` (stereo not drawn) [Brompheniramine Maleate] (concentration: 25 µM) the cell count was 1 ± 0.14. Work on `CC1(C)S[C@@H]2[C@H](NC(=O)Cc3ccccc3)C(=O)N2[C@H]1C(=O)O` [Penicillin G Potassium (Benzylpenicillin)] (concentration: 25 µM) yielded a cell count of 0.934 ± 0.041. For `C[C@@H]1C[C@H]2[C@@H]3CCC4=CC(=O)C=C[C@]4(C)[C@@]3(Cl)[C@@H](O)C[C@]2(C)[C@@]1(OC(=O)c1ccco1)C(=O)CCl` [Mometasone Furoate] (concentration: 25 µM), the cell count was 0.47 ± 0.17. With `COc1cc2nc(N3CCN(C(=O)C4COc5ccccc5O4)CC3)nc(N)c2cc1OC` (stereo not drawn) [Doxazosin Mesylate] (concentration: 2.5 µM) the cell count was 0.79 ± 0.13. Work on `NS(=O)(=O)c1cc2c(cc1C(F)(F)F)NCNS2(=O)=O` [Hydroflumethiazide] (concentration: 25 µM) yielded a cell count of 0.681 ± 0.17. With `C=CC[N+]1([C@H]2C[C@H]3[C@@H]4CC[C@H]5C[C@H](O)[C@@H](N6CCOCC6)C[C@]5(C)[C@H]4CC[C@]3(C)[C@H]2OC(C)=O)CCCC1` [Rocuronium Bromide] (concentration: 25 µM) the cell count was 0.337 ± 0.086. In the case of `Nc1nc(N)c2nc(-c3ccccc3)c(N)nc2n1` [Triamterene] (concentration: 25 µM), the cell count is reported as 0.398 ± 0.082. `Cc1cccc(Nc2ccncc2S(=O)(=O)NC(=O)NC(C)C)c1` [Torsemide] (concentration: 25 µM) gave a cell count of 0.866 ± 0.042. Compound `CCCCN1C[C@H](O)[C@@H](O)[C@H](O)[C@H]1CO` [Miglustat (N-Butyldeoxynojirimycin·HCl)] (concentration: 25 µM) has a cell count of 0.81 ± 0.045. `NC[C@@H]1O[C@H](O[C@H]2[C@@H](O)[C@H](O[C@@H]3[C@@H](O)[C@H](N)C[C@H](N)[C@H]3O[C@H]3O[C@H](CO)[C@@H](O)[C@H](O)[C@H]3N)O[C@@H]2CO)[C@H](N)[C@@H](O)[C@@H]1O` [Paromomycin Sulfate] (concentration: 25 µM) gave a cell count of 0.773 ± 0.041. In the case of `CC(COc1ccccc1)N(CCCl)Cc1ccccc1` (stereo not drawn) [Phenoxybenzamine·HCl] (concentration: 25 µM), the cell count is reported as 0.746 ± 0.08. For `N=C(N)NCCCC[C@@H]1NC(=O)CCSSC[C@@H](C(N)=O)NC(=O)[C@@H]2CCCN2C(=O)[C@H](Cc2c[nH]c3ccccc23)NC(=O)[C@H](CC(=O)O)NC(=O)CNC1=O` [Eptifibatide] (concentration: 25 µM), the cell count was 0.933 ± 0.11.

Reference: the supplement of paper PMC4709259
